According to ChEMBL document CHEMBL4513216, “Probing the Open Global Health Chemical Diversity Library for Multistage-Active Starting Points for Next-Generation Antimalarials” (ACS Infect Dis, 2020):
In all, about 65,000 compounds went through this assay and about 2,100 (3.2%) showed an effect of 50% or more. The median lay at about -52%. The entries come from a sample that favours strong results as a whole.

system: Plasmodium falciparum; experiment: Screen against P. falciparum Asexual Blood Stage (ABS), at 5uM; assay type: functional, Dd2; conditions: tested at 5 uM

SMILES	INHIBITION
CCC1CN(Cc2c(O)ccc3oc4c(c23)CCCC4)CCO1 (centres undefined)	60%
Cc1nc(NCc2ccccn2)c2c(n1)c(C)nn2C	-26.7%
CCOCCOC(C)C(=O)NCc1cn2cc(Cl)ccc2n1 (centres undefined)	-73.4%
CCN1CCN(S(=O)(=O)c2cc(C)c(C)cc2Br)CC1	28.4%
CN(C)c1ccc(C(=O)NCc2cccnc2-n2cncn2)cc1F	-20.3%
CN1C(Cn2cccn2)C[C@@H]2CN(Cc3cnn(C)c3)CC[C@@H]21 (some centres undefined)	-48.5%
CC1=N[C@@]2(CC[C@@H]3CN(Cc4cccc(Cl)c4)C[C@@H]32)C(=O)N1CC1CC1	67.2%
COCCC(=O)N1CCC2(COCc3cnc(N(C)C)nc32)C1 (centres undefined)	-29%
CN(C)C(CNCc1nc(-c2ccsc2)no1)c1cccc(F)c1 (centres undefined)	-31.3%
CC1c2ncc(Cn3cccn3)n2CCN1Cc1ccccn1 (centres undefined)	-88.5%
CCC(CN1CCOCC1)n1cncc1-c1ccc2c(c1)CCCN2C (centres undefined)	31.4%
CCOc1ccc(NC(C)=O)cc1S(=O)(=O)Nc1cc(C)on1	-90.8%
CC(C)C(=O)NCCc1nc(-c2ccncc2)n[nH]1	-11.5%
Nc1cc(-c2c[nH]nc2C2CCCCN2C(=O)C2CCCC2)ccn1 (centres undefined)	-12.7%
CN1CCN(C(=O)[C@H]2C[C@@H]3CCN(c4ncc(F)cn4)C[C@@H]3O2)CC1	-116%
c1ccc(COc2ccccc2CNC2CCc3ncnn3C2)cc1 (centres undefined)	69.4%
COc1cc(OC)cc(-c2cccc3c2OC(CN)C3)c1 (centres undefined)	68.3%
CN(Cc1ccccc1)CC(O)Cn1cnc2ccsc2c1=O (centres undefined)	19%
CC(C)c1nc(C2CCCN2Cc2nnc(C3CCC3)o2)no1 (centres undefined)	53.5%
CN(C)c1nc(N)nc(CN2CCC(c3nc4ccccc4o3)CC2)n1	7.31%
CN(C)C(=O)C1CCC2(CCN(Cc3ccc4ccccc4n3)CC2)O1 (centres undefined)	-19%
CCN(CC)CCn1cnc(-c2ccccc2)c1-c1ncc[nH]1	-46.8%
COCCN1CCC(c2nc3ccc(N4CCCC4)cn3n2)CC1	-45.6%
CC[C@@H](C)[C@@H](N)C(=O)Nc1cccc(-c2cnc(N(C)C)nc2)c1	-60.2%
NC(CC1CCCC1)c1ccccc1 (centres undefined)	66.7%
Fc1cccc(N2CCCC3(CN(Cc4nccs4)CCO3)C2)c1 (centres undefined)	0.276%
CN(C)S(=O)(=O)N1CCCC(c2nccnc2-c2cccc(Cl)c2)C1 (centres undefined)	-85.8%

SMILES	INHIBITION
NC(=O)c1cccnc1N1CCN(c2ncnc3c2CCNC3)CC1	-103%
CC(=O)N[C@@H]1CN(C2CCN(c3cccc(C)c3C)CC2)C[C@H]1C(C)C	57.7%
Cn1c(=O)c2c(n3ncnc13)NC(=O)CC2c1cccc(Br)c1 (centres undefined)	-61.2%
CCc1cccc(N2CCC(NC(=O)C3CCC3)CC2)c1	-52.2%
CC(C)(C)NC(=O)N1CCC(Oc2ccc(C(F)(F)F)cn2)CC1	-12%
CC(C)Oc1cccc(CN2CCC(C(C)N3CCOCC3)CC2)c1 (centres undefined)	55.8%
CC(C)C(NCc1ccc(Cn2cncn2)cc1)c1ccc(F)cn1 (centres undefined)	-59.5%
CC1(C)CC(N(Cc2ccccc2)Cc2cccnc2)CC(C)(C)N1	54.6%
CC(=O)NCCN1CCC(c2cccs2)CC1	6.31%
NC(=O)c1cc2c(nc1Oc1cccc(CN3CCCC3)c1F)CCC2	-10.3%
c1cnc(-c2noc(C3CN(Cc4ccc5c(c4)CCO5)C3)n2)cn1	4.79%
CSc1ccc(CNC2(c3ccc(F)cc3)CCOCC2)cc1	31.4%
Cn1nccc1C(=O)N1CC[C@]2(C[C@H](OCc3ccccn3)CO2)C1	-58%
CCN1CCC(CNS(=O)(=O)N2CCc3ccccc3C2)C1 (centres undefined)	53.9%
COC(=O)[C@@H]1C[C@H](NC(=O)c2cc(=O)[nH]c3ccc(C)cc23)CN1C	5.12%
COc1cc(CN2CCCC2c2cccc(F)c2)cc(OC)c1OC (centres undefined)	28.2%
Cc1cccc(-c2nccnc2C2CCCN(C)C2)c1C (centres undefined)	2.65%
O=C(CSC1=NS(=O)(=O)c2cc(F)ccc2N1)Nc1ccc(Cl)c(Cl)c1	-21.5%
CCc1ccc(CN2CCC(CNS(=O)(=O)C3CC3)C2)nc1 (centres undefined)	19.1%
CSc1ccc(-c2noc(CN(CC(C)C)CC(C)C)n2)cc1	-63.5%
Cc1nc2ccn(C(C)C)c(=O)c2cc1C(=O)O	-39.7%
CCC(=O)N1CCC2(CC1)COc1ccccc1S(=O)(=O)N(C)C2	-29.3%
CNC(=O)N1C[C@@H]2C[C@H](C(=O)Nc3cccnc3)[C@H](C1)O2	-142%
CCc1ccsc1C(=O)N1CCN(CCN2C(=O)CCC2=O)CC1	-170%
O=C1N[C@@H]2CCN(C(=O)C3CC3)[C@@H]2C(=O)N1c1ccc(F)cc1	-99.9%
Cc1nc(CN2CCc3nc(N4CCCC4)nc(NC(C)C)c3C2)cs1	57.3%
N[C@@H]1CC[C@@H]1NC(=O)c1ccccc1OC(F)(F)C(F)F	42.2%
